# Most compounds without a hit are left out; they make up all but 21% or so of the library.
# Pf growth 48h = inhibits P. falciparum growth in the first generation, 48 h; Potency, µM (titrated, usually from 28.7 µM), for inactives: top-dose activity change, negative = inhibition, actives largely listed as inhibitors; 310,000 tested, 5.9% active; P. falciparum luciferase growth in erythrocytes, 48 h; further: potency means the concentration at half of the fitted maximal effect; on the % scale 0 is the no-effect control and ±100 the full control effect
#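 Here the parasites carry a stable luciferase gene and grow inside erythrocytes in Albumax-based RPMI medium with compound for one erythrocytic cycle. Activity is scored as loss of luminescent signal.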
# CHX counter = affects cycloheximide protein synthesis inhibition readout, counter-screen; cell reporter, cycloheximide protein synthesis inhibition counterscreen; max response, %; 300,000 tested, 12% active; AID 2314; in the data active means max response mostly above about 13%, no sharp cut-off; inactive means mostly below about 14%; further: read at 38.3 µM for the half of the compounds with a filed dose; 0% is about no effect
# FBPA Giardia inh = inhibitors of Giardia lamblia fructose-1,6-bisphosphate aldolase; A8B2U2; purified Giardia FBPA; Potency, µM (series often up to 59.6 µM), for inactives: at the top dose activity, negative = inhibition, actives largely listed as inhibitors; 290,000 tested, 0.71% active; AID 2451; further: potency means the concentration at half of the fitted maximal effect; on the % scale 0 is the no-effect control and ±100 the full control effect; nearly all actives have a fitted effect of over 55% in size
# Target sequence (A8B2U2 whole entry, looked up): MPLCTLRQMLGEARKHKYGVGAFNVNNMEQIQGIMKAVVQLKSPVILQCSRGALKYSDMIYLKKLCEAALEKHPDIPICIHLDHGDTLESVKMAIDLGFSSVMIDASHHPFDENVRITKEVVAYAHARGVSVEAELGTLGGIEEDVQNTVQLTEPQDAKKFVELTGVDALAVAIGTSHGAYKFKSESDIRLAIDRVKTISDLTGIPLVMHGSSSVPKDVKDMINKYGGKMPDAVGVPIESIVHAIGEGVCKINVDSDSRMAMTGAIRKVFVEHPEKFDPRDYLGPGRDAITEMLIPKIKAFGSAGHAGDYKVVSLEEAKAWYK
#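 40 nM FBPA preincubated 10 min at RT with compound (up to 57.5 uM final), then substrate plus GAPDH/TPI/NAD/arsenate coupling and diaphorase/resazurin added. Fluorescence read after 20 min at RT, 525/598 nm.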
# Shiga toxin inh = blocks Shiga toxin action in Vero cells | Vero cells, Shiga toxin protein synthesis inhibition reporter | inhibition, % at 38.7 µM | 290,000 tested, 9.2% active | AID 2315; in the data active means inhibition mostly above about 28%, no sharp cut-off; inactive means mostly below about 43%; further: 0% is about no effect
# NS1 function inh = inhibitors of influenza NS1 protein function; Potency, µM (highest dose often 46.1 µM), for the others: at the highest dose activity, positive = more growth; 270,000 tested, 0.4% active; calls by dose curve; further: potency means the concentration at half of the fitted maximal effect; actives are rising curves; nearly all actives have a fitted effect of over 50% in size
#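 Growth recovery, yeast-based: influenza A NS1 expressed in S. cerevisiae causes slow growth, and suppressors are detected by OD600. The parent strain without NS1 is used as positive control.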
# Pf growth 96h = P. falciparum growth inhibition at 96 hours | P. falciparum luciferase reporter growth, 96 h | Potency, µM (doses to about 28.7 µM), for inactives: top-dose activity change, negative = inhibition, hits mostly inhibitors | 320,000 tested, 6.9% active | AID 504834; further: potency means the concentration at half of the fitted maximal effect; on the % scale 0 is the no-effect control and ±100 the full control effect
#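 Plates of compound plus infected erythrocytes (2% hematocrit, 0.05% parasitemia final) incubate 96 hours, 37 C, 5% CO2. Detection reagent added; reduced luminescence from the parasites' luciferase reporter flags inhibition.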
# An asterisk follows results filed as active; ? = inconclusive; nt = no result shown; [ ] = another dose, or the depositor's remark. Unless noted, the call rests on the fitted dose curve; in most records, active means well fitted curve in the direction sought with a large enough effect; inconclusive means small, poorly fitted or top-dose-only effect, or another doubt; inactive means no such curve, though single readings can be large; an effect the other way counts as inactive or inconclusive.
SMILES,Pf growth 48h,CHX counter,FBPA Giardia inh,Shiga toxin inh,NS1 function inh,Pf growth 96h
CCCN1C(=O)S/C(=C/c2ccc(N3CCOCC3)o2)C1=O,47.3%,46.9*,?,66.3*,-33.1%,41.2%
Cc1ccccc1CNC(=O)c1ccc(CSCc2ccccc2)cc1,?,1.2,-4.8%,2.9,-5.3%,6.57µM*
C#CCn1cc(/C=N/Nc2nc3ccccc3[nH]2)c2ccccc21,?,53.8*,-5.3%,81.4*,?,7.1%
N/C(=N\O)c1ccncc1,6.3%,-2.2,6.3%,-7.3,7.2%,14.1%
COc1ccc2cc(/C=C/C(=O)c3ccco3)c(Cl)nc2c1,?,38.4*,0.4%,91.3,-3.9%,nt
COc1ccc(C2=Nn3c(nnc3-c3ccccc3C)SC2)cc1OC,nt,-3.1,8.3%,2.2,nt,nt
CCc1ccc(-c2nn(-c3ccccc3)cc2C2SCC(=O)N2Cc2ccco2)cc1 (stereo unspecified),nt,7.7,-1.1%,2.6,22.3%,-99.8%
Cc1ccc(NC(=O)c2cccc(OCc3c(C)noc3C)c2)cc1,nt,28.7*,-0.9%,39.4,-60.6%,1.9%
COc1ccc(/C(O)=C/C(=O)C(=O)Nc2c(C)n(C)n(-c3ccccc3)c2=O)cc1,25.9%,-3.1,-3.4%,-8.9,0.7%,7.38µM*
O=C(Cc1ccc(F)cc1)N1CCOCC1,10.2%,1.6,7.1%,-7.7,0.6%,0.0%
COc1ccc(C(=O)Nc2ccncc2)cc1[N+](=O)[O-],8.28µM*,4.6,4.3%,7.4,25.4%,41.2%
CC(/C=N/NC(=O)c1ccc(Cn2cc([N+](=O)[O-])cn2)o1)=C\c1ccccc1,-11.1%,26.0*,nt,71.5*,13.6%,?
CSCCC(NC(=O)c1cccc([N+](=O)[O-])c1)c1nc2ccccc2[nH]1 (stereo unspecified),?,-7.0,-0.7%,-6.9,-18.8%,?
O=C(CSc1ccccc1)Nc1ccc2sccc2c1,48.9%,45.1*,0.6%,44.5*,-1.2%,41.6%
Cc1onc(-c2ccccc2)c1C(=O)Nc1nc2c(s1)CCCC2,8.6%,31.9*,-12.3%,50.4,-14.4%,nt
CN1CCC(=O)N([C@H](CSc2ccccc2)c2ccccc2)CC1,31.9%,17.7*,-0.9%,58.3,-11.4%,22.7%
O=C(NCCCN1CCOCC1)C(=O)NCc1ccccc1Cl,9.7%,-1.7,-1.8%,-21.0,nt,-27.6%
OCCNc1nc(N2CCCCC2)nc2ccccc12,?,-2.6,-14.1%,-8.5,-1.2%,-2.4%
O=C(NC1CC1)C1=C[C@@H](C2CC2)C[C@@H](OCc2ccc(CO)cc2)O1,45.1%,-1.3,5.9%,19.1,2.1%,36.8%
CCC(C)NC(=O)CSc1nnc(-c2ccoc2C)n1CC1CCCO1 (stereo unspecified),-3.7%,-4.0,-1.7%,-14.2,-4.1%,?
CN1CCN(CCc2nc3cc(NC(=O)COc4ccc(Cl)cc4)ccc3n2C)CC1,?,-5.7,nt,-0.4,-6.3%,9.28µM*
CCOC(=S)SCC(=O)N1CCc2ccccc2C1C1C(=O)CCCC1=O (stereo unspecified),13.4%,-3.5,-5.3%,-12.7,0.0%,14.6%
COc1ccccc1-c1cc(=O)c2c(O)ccc([N+](=O)[O-])c2o1,11.7µM*,-4.1,-2.7%,3.1,5.9%,10.4µM*
O=C(N/N=C/c1c(O)n(CCc2ccc(F)cc2)c(=O)[nH]c1=O)c1ccncc1,5.4%,15.4,1.7%,-1.1,nt,?
CCOc1ccc(OCCC(=O)Nc2cccc(S(=O)(=O)N3CCCC3)c2)cc1,?,nt,nt,nt,nt,14.7µM*
SMILES,Pf growth 48h,CHX counter,FBPA Giardia inh,Shiga toxin inh,NS1 function inh,Pf growth 96h
O=C(Nc1cccc(S(=O)(=O)N2CCCCC2)c1)c1ccc([N+](=O)[O-])o1,?,28.8*,-19.7%,14.0,nt,9.28µM*
C/C(=N\NC(=O)c1cccc([N+](=O)[O-])c1)c1cccc(NC(=O)C2CC2)c1,-2.3%,16.7*,-4.2%,14.0,-0.1%,16.0%
O=C(CCOc1ccccc1)Nc1ccnn1C1CCN(Cc2ccccc2)CC1,-11.4%,-2.2,3.7%,-8.7,0.2%,?
Cc1cc(N)c(NC2=CC(=O)CC(C)(C)C2)cc1C,-3.6%,62.1*,0.6%,91.0*,?,10.4µM*
FC(F)(F)c1cccc(N2CCN(Cc3cccnc3)CC2)c1,?,-3.6,-0.3%,16.2,2.0%,4.65µM*
O=C(Nc1cccnc1)Nc1ccc(Cl)cc1Cl,?,15.3,0.5%,34.3,-6.0%,-60.8%
Oc1c(C=NCc2ccncc2)sc2ccccc12,18.5%,46.7*,-4.9%,83.7*,-6.5%,-8.6%
CN(C)Cc1ccccc1-c1cncnc1Nc1ccc(F)cc1,nt,nt,0.4%,nt,nt,nt
CC(=O)n1nc(-c2ccc(C)cc2)nc1NCc1ccco1,319.1%,63.1*,1.2%,100.6*,nt,?
COc1cccc(NC(=O)CN(C)C(=O)CSCC(=O)Nc2ccc(C)cc2)c1,-9.5%,nt,nt,nt,nt,0.4%
CC(=O)Nc1ccc(-n2cnnn2)cc1,16.3%,-2.1,5.5%,18.1,-1.1%,-11.8%
Cc1ccc(-c2cn(-c3ccccc3)c(=S)[nH]2)cc1C,nt,63.9*,21.0%,113.3*,-8.4%,?
CCCCC(=O)N1C/C=C\C(c2ccc(OC)cc2)N(Cc2ccc(F)cc2)C(=O)C1 (stereo unspecified),?,-2.2,1.3%,1.8,?,?
O=C(/C=C/c1c(F)cccc1Cl)NCc1ccc2c(c1)OCO2,-4.1%,0.7,11.8%,-3.7,-7.1%,-7.6%
COc1ccc(-c2csc(NC(=O)CCNC(=O)c3ccco3)n2)cc1OC,11.7µM*,nt,nt,nt,nt,?
COc1ccc(Br)c(C(=O)Nc2ccc(F)cc2)c1,37.7%,9.4,2.3%,29.4,-3.9%,37.4%
CCN(CC)CC(=O)c1ccc(-c2ccccc2)cc1,?,18.3,10.4%,20.1,-26.1%,-2.2%
Cc1ccnc(NC(=O)C(C)N2C(=O)c3ccccc3S2(=O)=O)c1 (stereo unspecified),?,nt,nt,nt,nt,20.3%
COc1ccc(NC(=O)CN2C(=O)NC(c3ccccc3)(c3ccccc3)C2=O)cc1,-19.9%,6.3,4.7%,34.1,15.6%,27.2%
COc1ccc(NC2CCCN(C(=O)c3cc4ncccn4n3)C2)cc1 (stereo unspecified),-8.0%,24.7*,nt,36.5*,6.9%,?
COc1cc(O)oc1C=Nc1ccccc1,62.4%,26.6*,-14.3%,109.5*,21.1%,-0.2%
CCOc1ccc(CNc2nc3ccccc3n2C)cc1,0.7%,38.8*,-5.3%,nt,-9.2%,?
CCCNC(=O)Cn1c2ccccc2c2nc(=O)cc(C)n21,nt,2.3,-0.3%,-13.0,-5.6%,8.28µM*
Nc1ccccc1-c1nc2ccccc2s1,68.3%,40.5*,-4.4%,106.1*,-6.3%,9.28µM*
COc1cc(NC(=O)C/C(C)=N/NC(=O)c2ccccn2)c(OC)cc1Cl,20.0%,43.6*,11.7%,71.6*,-3.4%,1.9%
O=C(Nc1cccc(C(=O)Nc2cc(C(=O)Nc3ccc([S+](=O)([O-])[O-])c4cc([S+](=O)([O-])[O-])cc(SOOO)c34)ccc2F)c1)Nc1cccc(C(=O)Nc2cc(C(=O)Nc3ccc([S+](=O)([O-])[O-])c4cc([S+](=O)([O-])[O-])cc([S+](=O)([O-])[O-])c34)ccc2F)c1,nt,-12.1,-14.3%,-15.2,nt,nt
Cc1ccc(C2(c3ccccc3)NC(=O)N(CC(=O)NC3(C#N)CCCC3)C2=O)cc1C (stereo unspecified),13.1µM*,nt,nt,nt,nt,?
CCc1c(C)nc(SCC(=O)NNC(=O)c2ccco2)[nH]c1=O,13.0%,29.8*,nt,39.5*,-0.6%,?
O=C(c1cccs1)N1CCN(S(=O)(=O)c2ccc(F)cc2)CC1,-3.4%,-7.4,6.4%,-1.9,-1.0%,0.465µM*
S=C(NCc1ccccc1)Nc1ccc(Oc2ccccc2)cc1,?,13.1,6.9%,14.6,?,?

# Screening results (PubChem BioAssay)
